Sampled rows, rich in hits. Any-hit rate of the full collection: about 2.1%.
CHT inh: human CHT choline transport inhibition | hit rate 0.86% among 310,000 | Q9GZV3 | CHT-expressing cells, membrane potential dye, choline response; active compounds read low | B-score at 10 µM | AID 488975;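 active = B-score over 3 SD under the library average, and starting fluorescence ratio not unusually high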;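 note: choline stimulus applied at its EC90 after an EC20 pre-addition; B-score computed on integrated fluorescence ratio after choline addition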
EP2 antag: inhibitors of human EP2 prostaglandin E2 receptor | P43116 | C6 glioma cells expressing human EP2, cAMP TR-FRET; cells stimulated with saturating PGE2 | inhibition, % at 25 µM | hit rate 0.52% among 260,000 | AID 1422;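 active = percent inhibition above 40 after rounding to a whole number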;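 note: rat C6 glioma host cells with rolipram phosphodiesterase inhibitor present; the protocol text gives 20 µM as final concentration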
Target sequence (P43116 whole entry, looked up): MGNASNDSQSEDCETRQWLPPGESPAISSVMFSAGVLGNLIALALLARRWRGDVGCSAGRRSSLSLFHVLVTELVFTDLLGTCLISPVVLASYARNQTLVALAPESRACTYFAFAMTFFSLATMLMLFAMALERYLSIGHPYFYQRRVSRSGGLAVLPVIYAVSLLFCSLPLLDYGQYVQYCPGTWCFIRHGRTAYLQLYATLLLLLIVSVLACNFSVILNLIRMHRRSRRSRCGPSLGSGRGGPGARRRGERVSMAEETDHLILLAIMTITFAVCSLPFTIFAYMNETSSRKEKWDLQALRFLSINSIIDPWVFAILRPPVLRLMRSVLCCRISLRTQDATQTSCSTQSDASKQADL
CHT PAM: allosterically activates the human high affinity choline transporter | CHT-expressing cells, membrane potential dye, choline EC20; active compounds read high; LV-AA mutant CHT in HEK293 cells | hit rate 0.49% among 310,000 | AID 488977 | B-score at 10 µM | Q9GZV3;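 active = initial fluorescence not abnormally high and integrated response B-score, plate-corrected, over 3 SD above library mean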
EP2 modulator: modulators of human EP2 prostaglandin E2 receptor; EP2-expressing cells, cAMP HTRF FRET, PGE2 co-stimulation; induction, % at 25 µM; P43116; hit rate 0.83% among 260,000; AID 940;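 active = compounds whose cAMP rise, as percent of the full-agonist control response, exceeds 60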;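 note: rat C6 glioma line stably carrying human EP2 under a CMV promoter; the protocol text gives 20 µM as final concentration; 100% = response of wells given 1 µM PGE2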
EP2 confirm: EP2 receptor cAMP induction, counter-screens negative; calls only at 20 µM (by protocol); C6 glioma EP2 cells, cAMP HTRF induction; plus low (about EC15) PGE2 agonist; AID 1080; hit rate 47% among 1,300; shares compounds with EP2 modulator;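 active = cAMP induction above 50% in the main assay while under 30% in all four parallel counter assays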;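 note: rat C6 glioma cells stably expressing human EP2 receptor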
An asterisk follows results filed as active; i = inactive; nt = no result shown; + = active, no number.

SMILES	CHT inh	EP2 antag	CHT PAM	EP2 modulator	EP2 confirm
COc1ccc(Br)cc1CN(C)CC(=O)NCc1ccc(F)cc1	i	nt	i	nt	nt
CCC(c1nnnn1C1CCCC1)N(Cc1cccs1)Cc1cc2cc(C)ccc2[nH]c1=O (configuration not stated)	i	9	i	84*	i
COc1ccc(C2(C(=O)NC(C)Cc3ccccc3)CCOCC2)cc1OC (configuration not stated)	nt	7	nt	-5	nt
CCOc1ccccc1-c1nc2c(C(C)(C)C)nn(C)c2c(=O)[nH]1	i	15	i	84*	+
COC(=O)c1cc(-c2cccc(Cl)c2Cl)no1	nt	8	nt	-18	nt
Cc1ccc(C(O)CN2CCC(O)(c3ccc(F)cc3)CC2)cc1C (configuration not stated)	nt	9	nt	-47	nt
CCn1nnnc1SCC(=O)Nc1cc(C)ccc1OC	nt	12	nt	-2	nt
CN(C)c1nccc(N(Cc2ccccc2)Cc2ccccc2)c1C#N	i	8	i	68*	+
Cc1cc(C(F)F)n2ncc(C(=O)N3CCCC(c4ncncc4-c4ccncc4)C3)c2n1 (configuration not stated)	nt	nt	nt	-19	nt
Cc1cc(=O)oc(C)c1C(=O)OC(C(=O)c1ccccc1)c1ccccc1 (configuration not stated)	i	8	i	67*	i
CCN(CCO)c1ncnc2c1sc1nc(C(C)C)c3c(c12)CC(C)(C)OC3	i	15	i	79*	i
Fc1ccc(CN2CCN(c3ncnc4scc(-c5ccc(F)cc5)c34)CC2)cc1	i	nt	i	nt	nt
N#Cc1c(NC(=O)C2CCCCC2)sc2c1CCCC2	nt	31	nt	-10	nt
COc1cccc2[nH]c3c(N4CCCC(C)C4)ncnc3c12 (configuration not stated)	i	6	i	94*	+
Cc1ccccc1-c1nnc(NC(=O)C2CC2)s1	nt	11	nt	-19	nt
COc1ccc(N2CC(C(=O)OCC(=O)Nc3cccc(Cl)c3Cl)CC2=O)cc1 (configuration not stated)	nt	4	nt	-89	nt
Cc1cccc(OC(=O)c2sc(Cl)nc2C)c1	i	13	i	68*	i
CC1Cc2cc(C(O)CN3CCOCC3)ccc2N1S(C)(=O)=O (configuration not stated)	nt	4	nt	-29	nt
CS(=O)(=O)N(Cc1ccccc1)c1ccccc1C(=O)Nc1ccccc1C(=O)NCc1ccco1	i	8	i	88*	+
CCn1c(SCCN2CCOCC2)nc2ccccc2c1=O	nt	10	nt	60	nt
COCC(=O)OCCCNC(=O)c1cc2ccccc2oc1=O	nt	6	nt	-4	nt
O/N=C/c1ccc2cccc(O)c2n1	i	6	i	-5	nt
CCn1nc(CC(=O)N2CCC(n3nnc(-c4ccccc4)n3)CC2)c2ccccc2c1=O	nt	nt	nt	2	nt
Fc1ccc(Sc2nc(-c3ccccc3)nnc2C(F)(F)F)cc1	i	9	i	65*	i
CC1=NN(c2ccc(S(=O)(=O)O)cc2)C(=O)/C1=C\c1ccc(Cl)cc1	nt	43*	nt	50	i
SMILES	CHT inh	EP2 antag	CHT PAM	EP2 modulator	EP2 confirm
CNC(=O)NC(=O)CSc1nc(-c2cccs2)c(C#N)c(=O)[nH]1	nt	16	nt	79*	i
Cc1ccc(Nc2nc(CSc3nnc(-c4ccccc4C)n3C)cs2)cc1	i	4	i	71*	+
CCOC(=O)C1CCN(c2c(-c3ccccc3)c3cc(Cl)ccc3[nH]c2=O)CC1	i	16	i	80*	i
CC(C)C(=O)N1CCC(n2nc(-c3cccs3)oc2=O)CC1	nt	10	nt	7	nt
Cc1nc([N+](=O)[O-])c(SCC(=O)NN)n1Cc1ccccc1	nt	10	nt	0	nt
Cc1cccc2nc(CN3CCN(c4ccccc4)CC3)cn12	nt	15	nt	-45	nt
CC(Cc1ccccc1)NC(=O)C1(c2ccccc2)CCOCC1 (configuration not stated)	i	11	i	69*	i
CC(=O)Nc1cc(C(=O)O)ccc1N1CCOCC1	nt	9	nt	-20	nt

Assay outcomes deposited in PubChem BioAssay by several laboratories.
